A short description of assay [1]: kinase inhibitors against Plasmodium liver-stage infection, cell-based, known kinase inhibitor set, luminescence, hepatoma host viability (AID 624392).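 Also: infected cells incubated roughly two days before readout.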 The following applies: Plasmodium liver stage in hepatoma cells, luciferase luminescence, concentration not given here; liver cell % of control: measured here: host liver cell viability; parasite % of control: stronger effect = lower value.

A short description of assay [2]: modulators of glucocorticoid suppression of NF-kB, cell-based, luciferase, IL-1B stimulus, dexamethasone (AID 624486).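 As to percent of negative control (+Dex): 100% = mean signal of vehicle control wells on the plate.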 The settings on record: NF-kB luciferase reporter, IL-1B + dexamethasone, luminescence; percent of negative control (+Dex): actives lie on both sides, concentration not given here; z-score: measured here: IL-1B alone, no Dex.
The nature of assay [3]: kinase inhibitors altering Pseudomonas killing of worms, whole organism (AID 651566).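 Also: tested at 14 µM; sign flipped so higher z means a lower ratio.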 The following applies: C. elegans killed by P. aeruginosa, survival ratio.
Assay [4] is described as follows: activators of macrophage pro-inflammatory response, cell-based, murine, luminescence (AID 652131). The settings on record: murine macrophage pro-inflammatory reporter, stronger effect = higher value.
The target of assay [5] is Cellular tumor antigen p53 (Homo sapiens) (UniProt P04637). Kind of assay: kinase inhibitors altering GFP-p53 stability in HPV16-positive cells, imaging, known kinase inhibitor set, EGFP/DsRed ratio (AID 1053116).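 Also: cells exposed to compounds for 24 h at 37 °C before reading.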 The following applies: stronger effect = higher value; EGFP object count: measured here: GFP-p53 positive objects count.
Assay [6] is described as follows: IRF3 reporter activation in THP-1 macrophages, cell-based, PMA-stimulated THP-1, luminescence (AID 1053176). The following applies: PMA-differentiated THP-1, IRF3 reporter luminescence; stronger effect = higher value.
Assay [7] can be described thus: survival rescue of mitochondrial mutant cells in low glucose, primary screen, MELAS cybrids, Rieske KO mouse fibroblasts, CellTiter-Glo (AID 1508586;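 active = mean z-score across replicates of 1.96 or higher in either the MELAS or the Rieske mutant cell line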;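 also: z relative to plate mean and SD of compound and empty wells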).
[8] abbreviates: MELAS cybrid survival, CellTiter-Glo 48 h, stronger effect = higher value.
[9] abbreviates: Rieske KO mouse fibroblast survival, CellTiter-Glo 72 h.

Calls of active or inactive are those of the source. Unless noted, no rule for the calls is given here.

Sequence of Cellular tumor antigen p53 (Homo sapiens) (P04637 whole entry, looked up): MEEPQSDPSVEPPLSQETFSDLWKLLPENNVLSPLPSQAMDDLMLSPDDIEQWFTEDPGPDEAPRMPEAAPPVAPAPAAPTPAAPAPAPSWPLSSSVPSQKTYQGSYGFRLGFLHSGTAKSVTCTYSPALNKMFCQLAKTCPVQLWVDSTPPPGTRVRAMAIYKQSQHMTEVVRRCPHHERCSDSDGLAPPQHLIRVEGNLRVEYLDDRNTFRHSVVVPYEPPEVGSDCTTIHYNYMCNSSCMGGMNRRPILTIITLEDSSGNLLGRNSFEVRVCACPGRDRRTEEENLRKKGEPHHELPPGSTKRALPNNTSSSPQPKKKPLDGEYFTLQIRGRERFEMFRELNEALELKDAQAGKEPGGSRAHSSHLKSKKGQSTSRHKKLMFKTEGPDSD

`NCc1ccc(-c2nc(-c3ccc(Cl)c(O)c3)c(-c3ccncc3)[nH]2)cc1` showed a liver cell % of control in assay [1] of 94.8%. Also, in assay [1], the parasite % of control is 77.4% (inactive). The percent of negative control (+Dex) in assay [2] is 91.5% (inactive). Further, the z-score in assay [2] is -0.18; in assay [3], 1.2 (inactive); in assay [4] it was -0.414 (inactive); in assay [7] (setting [8]) it was 0.156 (inactive); in assay [7] (setting [9]), -0.269. For the same molecule, the EGFP object count in assay [5] is 2. Also, the EGFP/DsRed ratio in assay [5] is 0.0758 (inactive). Further, the fraction signal in assay [6] was 0.0015 (inactive).

Regarding `CCS(=O)(=O)c1ccc(OC)c(Nc2nccc(N(C)c3ccc4c(C)[nH]nc4c3)n2)c1`, in assay [1], the liver cell % of control was 95.1%. Besides, in assay [1], the parasite % of control was 145% (inactive). In assay [2], the percent of negative control (+Dex) was 92% (inactive). For the same molecule, the z-score was -0.36 in assay [2]; -0.175 (inactive) in assay [3]; 2.99 (inactive) in assay [4]; 1.33 (inactive) in assay [7] (setting [8]); 0.00494 in assay [7] (setting [9]). Further, the EGFP object count in assay [5] stood at 2.5. For the same molecule, the EGFP/DsRed ratio in assay [5] was 0.0751 (inactive). Also, the fraction signal in assay [6] was -0.01 (inactive).

For `CCN1CCC(CC(=O)NC2NNC3NNC(c4cccc(F)c4F)CC32)CC1` (centres undefined), the liver cell % of control in assay [1] stood at 80.9%. The parasite % of control in assay [1] was 32.2% (inactive). Moreover, the percent of negative control (+Dex) in assay [2] is 118% (inactive). The z-score was -0.095 in assay [2]; -0.285 (inactive) in assay [3]; 0.818 (inactive) in assay [4]; -0.762 (inactive) in assay [7] (setting [8]); -0.436 in assay [7] (setting [9]). For the same molecule, the EGFP object count in assay [5] came to 25.5. Moreover, the EGFP/DsRed ratio in assay [5] is 0.256 (inactive). Also, the fraction signal in assay [6] is -0.004 (inactive).

Turning to `COc1ccccc1-c1cc(/C=C2\C(=O)Nc3ncc(Br)cc32)cc(Br)c1O`, the liver cell % of control in assay [1] is 102%. Besides, in assay [1], the parasite % of control was 116% (inactive). Also, the percent of negative control (+Dex) in assay [2] is 96% (inactive). Moreover, the z-score is -0.115 in assay [2]; 0.69 (inactive) in assay [3]; -0.578 (inactive) in assay [4]; -0.581 (inactive) in assay [7] (setting [8]); -0.341 in assay [7] (setting [9]). The EGFP object count in assay [5] amounted to 1. For the same molecule, the EGFP/DsRed ratio in assay [5] was 0.142 (inactive). The fraction signal in assay [6] was 0.0015 (inactive).

In the case of `COc1cc2c(cc1Nc1nc(Nc3cccc(F)c3C(N)=O)c3cc[nH]c3n1)N(C(=O)CN1CCN(C(C)C)CC1)CC2`, in assay [1], the liver cell % of control came out at 73.3%. Also, in assay [1], the parasite % of control was 300% (inactive). In addition, the percent of negative control (+Dex) in assay [2] is 95.5% (inactive). The z-score in assay [2] was -0.34; in assay [3], 0.095 (inactive); in assay [4] it was -0.476 (inactive); in assay [7] (setting [8]), -0.91 (inactive); in assay [7] (setting [9]) it was -0.402. Besides, the EGFP object count in assay [5] is 4.5. Also, the EGFP/DsRed ratio in assay [5] is 0.201 (inactive). Moreover, the fraction signal in assay [6] was 0.004 (inactive).

As for `CNC(=O)c1cccc(C#Cc2cncnc2Nc2ccc(OCc3cccc(F)c3)c(Cl)c2)c1`, in assay [1], the liver cell % of control was 105%. Besides, the parasite % of control in assay [1] was 143% (inactive). The percent of negative control (+Dex) in assay [2] was 78% (inactive). The z-score in assay [2] is -0.47; in assay [3] it was 0.59 (inactive); in assay [4], -0.769 (inactive); in assay [7] (setting [8]), -1.16 (inactive); in assay [7] (setting [9]), -0.232. The EGFP object count in assay [5] came out at 1. Besides, the EGFP/DsRed ratio in assay [5] is 0.0111 (inactive). Further, in assay [6], the fraction signal is 0.003 (inactive).

On to `CCS(=O)(=O)c1ccc(OC)c(Nc2ncc(-c3ccccc3Cl)o2)c1`, for which, in assay [1], the liver cell % of control stood at 160%. The parasite % of control in assay [1] was 36.8% (inactive). In addition, the percent of negative control (+Dex) in assay [2] is 74.5% (inactive). Moreover, the z-score was -0.91 in assay [2]; -0.335 (inactive) in assay [3]; -0.503 (inactive) in assay [4]; 1.39 (inactive) in assay [7] (setting [8]); -0.145 in assay [7] (setting [9]). For the same molecule, the EGFP object count in assay [5] worked out at 4.5. Besides, in assay [5], the EGFP/DsRed ratio is 0.0626 (inactive). The fraction signal in assay [6] is 0.0065 (inactive).

Turning to `N#Cc1ccc(Oc2nccc(-c3c(-c4ccc(F)cc4)ncn3C3CCNCC3)n2)cc1`, the liver cell % of control in assay [1] worked out at 76.8%. The parasite % of control in assay [1] was 142% (inactive). For the same molecule, the percent of negative control (+Dex) in assay [2] is 90.5% (inactive). For the same molecule, the z-score in assay [2] is 0.29; in assay [3] it was 0.255 (inactive); in assay [4] it was -0.275 (inactive); in assay [7] (setting [8]), -0.193 (inactive); in assay [7] (setting [9]), -0.456. In addition, the EGFP object count in assay [5] was 1. The EGFP/DsRed ratio in assay [5] is 0.00276 (inactive). In addition, the fraction signal in assay [6] was -0.0025 (inactive).

`Nc1ncnc2occ(-c3ccc(NC(=O)Nc4cc(C(F)(F)F)cc(C(F)(F)F)c4)cc3)c12` showed a liver cell % of control in assay [1] of 58.8%. Besides, in assay [1], the parasite % of control was 11.2% (inactive). Moreover, the percent of negative control (+Dex) in assay [2] was 77.5% (inactive). For the same molecule, the z-score in assay [2] is -2.48; in assay [3] it was -0.205 (inactive); in assay [4] it was -1.51 (inactive); in assay [7] (setting [8]) it was -0.873 (inactive); in assay [7] (setting [9]), -0.237. For the same molecule, the EGFP object count in assay [5] is 2. For the same molecule, in assay [5], the EGFP/DsRed ratio was 0.014 (inactive). In assay [6], the fraction signal was -0.006 (inactive).

The molecule `COc1ccc2cc(-c3c(-c4ccncc4)nc(-c4ccc(S(C)(=O)=O)cc4C)n3C)ccc2c1` displayed a liver cell % of control in assay [1] of 118%. The parasite % of control in assay [1] was 101% (inactive). For the same molecule, in assay [2], the percent of negative control (+Dex) was 99% (inactive). For the same molecule, the z-score in assay [2] was 0.22; in assay [3], 1.57 (inactive); in assay [4], -0.298 (inactive); in assay [7] (setting [8]), -0.409 (inactive); in assay [7] (setting [9]), -0.281. The EGFP object count in assay [5] was 1.5. For the same molecule, the EGFP/DsRed ratio in assay [5] is 0.0486 (inactive). The fraction signal in assay [6] was 0.0025 (inactive).

`CS(=O)(=O)CCNCc1ccc(-c2ccc3ncnc(Nc4ccc(OCc5cccc(F)c5)c(C(F)(F)F)c4)c3c2)o1`: the liver cell % of control in assay [1] worked out at 105%. For the same molecule, in assay [1], the parasite % of control was 99.7% (inactive). In addition, the percent of negative control (+Dex) in assay [2] is 106% (inactive). For the same molecule, the z-score in assay [2] was 1.84; in assay [3], 0.48 (inactive); in assay [4], -0.873 (inactive); in assay [7] (setting [8]), -0.506 (inactive); in assay [7] (setting [9]) it was -0.463. Besides, the EGFP object count in assay [5] turned out to be 1. Further, the EGFP/DsRed ratio in assay [5] is 0.00783 (inactive). In addition, in assay [6], the fraction signal is -0.0125 (inactive).

`COc1ccc2ncnc(Nc3ccc(OCc4ccccc4)cc3)c2c1` displayed a liver cell % of control in assay [1] of 120%. Besides, in assay [1], the parasite % of control was 92.8% (inactive). The percent of negative control (+Dex) in assay [2] was 88% (inactive). The z-score in assay [2] is -0.885; in assay [3] it was 0.35 (inactive); in assay [4], 1.39 (inactive); in assay [7] (setting [8]), -0.876 (inactive); in assay [7] (setting [9]), -0.262. In addition, the EGFP object count in assay [5] is 4. For the same molecule, the EGFP/DsRed ratio in assay [5] is 0.134 (inactive). In addition, the fraction signal in assay [6] is -0.023 (inactive).

For the molecule `CS(=O)(=O)CCNCc1ccc(-c2ccc3ncnc(Nc4ccc(OCc5ccccc5)cc4)c3c2)o1`, the liver cell % of control in assay [1] worked out at 63.9%. Besides, the parasite % of control in assay [1] is 59.1% (inactive). In assay [2], the percent of negative control (+Dex) is 74.5% (inactive). For the same molecule, the z-score in assay [2] is -1.54; in assay [3] it was 0.41 (inactive); in assay [4], -0.003 (inactive); in assay [7] (setting [8]), 0.5 (inactive); in assay [7] (setting [9]) it was -0.312. In addition, the EGFP object count in assay [5] is 6.5. Besides, the EGFP/DsRed ratio in assay [5] is 0.116 (inactive). In addition, the fraction signal in assay [6] is 0.006 (inactive).

Molecule `COc1cc2c(cc1Nc1nc(N3CCc4ccccc43)c3cc[nH]c3n1)N(C(=O)CN(C)C)CC2` yielded a liver cell % of control in assay [1] of 75%. Moreover, the parasite % of control in assay [1] was 160% (inactive). The percent of negative control (+Dex) in assay [2] was 104% (inactive). Also, the z-score in assay [2] was 0.675; in assay [3], 0.56 (inactive); in assay [4], 0.168 (inactive); in assay [7] (setting [8]) it was -0.598; in assay [7] (setting [9]), 2.39. The EGFP object count in assay [5] came to 16.5. Besides, the EGFP/DsRed ratio in assay [5] is 1.27 (inactive). Besides, the fraction signal in assay [6] was -0.0105 (inactive).

The values are drawn from PubChem BioAssay.
